Drawing on PubChem BioAssay, this text covers inhibition for 40 molecules.

Calls of active or inactive are those of the source.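 The calls were made as follows: active = inhibition at or above 50% relative to wild type and mutant plate controls; inactive = inhibition below 50%.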

This assay can be described thus: inhibitors of Chlamydomonas gravitaxis, primary screen, whole organism, Chlamydomonas reinhardtii, WT vs cilia-less mutant, absorbance, 96-well (AID 463189).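 Also: 0% = wild type cc124 cells in DMSO and 100% = ciliumless bld1 mutant cells.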 The following applies: OD600 absorbance, 2 days, at 10 µM, hits give high values.
`CC(C)(C(=O)O)c1ccc(C(O)CCCN2CCC(C(O)(c3ccccc3)c3ccccc3)CC2)cc1` (stereo not given): the inhibition is -1.29% (inactive).
`CC1(C)CCC2=C(O1)c1ccccc1C(=O)C2=O`: the inhibition was 153% (active).
`O=C(O)Cc1ccc(O)c(O)c1`: the inhibition was 5.56% (inactive).
For `NC(=NCc1ccccc1)NC(=O)c1nc(Cl)c(N)nc1N`, the inhibition is -1.5% (inactive).
For `CN(C)C(N)=NCCC[C@H](N)C(=O)O`, the inhibition was 11.1% (inactive).
`CC(C)[C@@H](CO)Nc1nc(Nc2cccc(Cl)c2)c2ncn(C(C)C)c2n1`: the inhibition is -2.67% (inactive).
With `O=C(O)CC1CCCc2ccccc2C1O` (stereo not given), the inhibition is 4.59% (inactive).
For the molecule `COC(=O)[C@H]1[C@H]2C[C@H]3c4[nH]c5ccccc5c4CCN3C[C@H]2CC[C@@H]1O`, the inhibition was 6.15% (inactive).
For `CCCCCCCCCC[Si](C)(C)CCC(=O)NC(Cc1ccc(C)cc1)c1ccccc1` (stereo not given), the inhibition is 1.73% (inactive).
For `O=C(OCCN1CCCCC1)c1c[nH]c2ccccc12`, the inhibition was 5.42% (inactive).
On to `CC(=O)NCCc1c[nH]c2ccc(O)cc12`, for which the inhibition is -4.58% (inactive).
For the molecule `CSc1ccc2c(c1)C(N1CCN(C)CC1)Cc1ccccc1S2` (stereo not given), the inhibition is 0.427% (inactive).
As for `O=C(O)CCc1nc(-c2ccccc2)c(-c2ccccc2)o1`, the inhibition was 7.1% (inactive).
Under `O=C(O)c1cccnc1C(=O)O` stands 3.76% (inactive); under `CCSC(N)=Nc1ccc(C(F)(F)F)cc1`, 3.43% (inactive); under `CCN1CCc2nc(N)oc2CC1`, 6.74% (inactive).
Regarding `Cn1c(=O)c2[nH]c(C3CCCC3)nc2n(C)c1=O`, the inhibition is -2.05% (inactive).
For the molecule `CC/C(=C(\c1ccccc1)c1ccc(OCCN(C)C)cc1)c1ccccc1`, the inhibition was 50.3% (active).
Turning to `CCCCCCCCCCCCCCSCC(=O)O`, the inhibition is 7.96% (inactive).
With `CC1=C(C(=O)O)N2C(=O)[C@@H](NC(=O)C(N)c3ccccc3)[C@H]2SC1` (stereo not given in full), the inhibition was -0.964% (inactive).
Regarding `O=C(O)C1=CCCNC1`, the inhibition is 5.21% (inactive).
For the molecule `Oc1cc2c(cc1O)CN(C(=S)NCCc1ccc(Cl)cc1)CCC2`, the inhibition is 23.4% (inactive).
As for `CC#C[C@]1(O)CC[C@H]2[C@@H]3CCC4=CC(=O)CCC4=C3[C@@H](c3ccc(N(C)C)cc3)C[C@@]21C`, the inhibition is 1.39% (inactive).
To `OC(CN1CCN(c2cccc(Cl)c2)CC1)C(c1ccccc1)c1ccccc1` (stereo not given) belongs 4.93% (inactive).
For `O=c1c(O)c(-c2ccc(O)c(O)c2)oc2cc(O)cc(O)c12`, the inhibition was 2.39% (inactive).
Turning to `Cc1cc(C)c(NC(=O)C[C@H](CC(=O)O)c2cccc3ccccc23)c(C(=O)N2CCC3(CCCC3)CC2)c1`, the inhibition was 13.6% (inactive).
On to `C=CCN1CCc2cc(O)c(O)cc2C(c2ccccc2)C1` (stereo not given), for which the inhibition was 8.31% (inactive).
Turning to `COC(=O)c1c(-c2cc(OC)c(OC)c(OC)c2)c2ccc(OCc3ccccn3)cc2c(=O)n1-c1ccc(N)cc1`, the inhibition was 2.92% (inactive).
For the molecule `N[C@H]1CONC1=O`, the inhibition was 6.36% (inactive).
As for `C[C@@H](NCCc1ccc(O)cc1)[C@@H](O)c1ccc(O)cc1`, the inhibition was 2.54% (inactive).
Take `NCCNS(=O)(=O)c1cccc2cnccc12`: the inhibition was -4.46% (inactive).
Take `NC(=O)NO`: the inhibition is -5.8% (inactive).
`CCC1(C)CC(=O)NC1=O` (stereo not given): the inhibition is 1.95% (inactive).
Consider `CNc1ncnc2c1ncn2[C@@H]1O[C@H](CO)[C@H](O)C1O` (stereo not given in full), for which the inhibition was 7.79% (inactive).
On to `O=C(NCCNCC(O)COc1ccc(O)cc1)N1CCOCC1` (stereo not given), for which the inhibition was 10.1% (inactive).
To `NC(N)=NC(=O)Cc1c(Cl)cccc1Cl` belongs 4.12% (inactive); to `N[C@@H](Cc1c[nH]c2ccccc12)C(=O)O`, 5.27% (inactive).
Regarding `COC(=O)[C@@H]1[C@H]2C[C@H]3c4[nH]c5ccccc5c4CCN3C[C@@H]2CC[C@@H]1O`, the inhibition was 8.68% (inactive).
As to `CCCCC/C=C\CC(O)/C=C/c1cccc(CC(O)CCCCO)n1` (stereo not given), the inhibition is -1.14% (inactive).
Under `Nc1nc(Cl)nc2c1ncn2[C@@H]1O[C@H](CO)[C@H](O)C1O` (stereo not given in full) stands 1.82% (inactive).
